SMILES strings stand for the structures. A number with no mark means an inactive call. Inconclusive results are not listed. The source made the active and inactive calls. The call rests on the fitted dose curve; in most records, active means well fitted curve in the direction sought with a large enough effect in the repeat runs; inconclusive means weak or mixed curves; inactive means no such curve, though single readings can be large; an effect the other way counts as inactive or inconclusive.

The source of these data is PubChem BioAssay (Tox21).

The nature of test [1]: Human pregnane X receptor (PXR) small molecule agonists, qHTS cell viability counter screen (AID 1346977). Further: nearly all actives have a fitted effect of over 50% in size. Further: potency means the concentration at half of the fitted maximal effect. Summed up:
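Fluorescence read-out (CellTiter-Fluor) of viability in PXR-Luc HepG2 cells, multiplexed with the luciferase agonist read. Compounds in DMSO added after 5hr plating; 24hr total exposure at 37C, 5% CO2.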

Test [2] is described as follows: Caspase-3/7 induction in HepG2 cells by small molecules, qHTS assay (AID 1346978). Further: nearly all actives have a fitted effect of over 15% in size. An outline of the steps: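 Wild-type HepG2 cells, 2,000/well, settled 5 hr at 37 C and 5% CO2, then compound-treated for 17 hr; caspase-3/7 activity read by luminescent Caspase-Glo 3/7 after 30 min at room temperature.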
On the technique in general: In qHTS, concentration-response curves come from the screen itself.

A short description of test [3]: Caspase-3/7 induction in HepG2 cells by small molecules, qHTS cell viability counter screen (AID 1346981). Further: nearly all actives have a fitted effect of over 30% in size. Further: potency means the concentration at half of the fitted maximal effect. Summed up:
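HepG2, WT, 2,000 cells/well; 5 hr pre-incubation 37 C/5% CO2; compound pin-transferred from DMSO; 16 hr exposure; CellTiter-Fluor, 1 hr; fluorescence read.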

Test [4] concerns the target Nuclear receptor subfamily 1 group I member 2 (Homo sapiens) (UniProt O75469). As to the kind of experiment: Human pregnane X receptor (PXR) small molecule agonists, qHTS assay (AID 1346982). Further: nearly all actives have a fitted effect of over 35% in size. Further: potency means the concentration at half of the fitted maximal effect. An outline of the steps: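 Luciferase signal from ONE-Glo (30 min, room temperature) measured activation of hPXR-driven CYP3A4 reporter expression in PXR-Luc HepG2 cells treated with compounds for 24 hr at 37 C.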

Test [5] concerns the target Nuclear receptor subfamily 1 group I member 2 (Rattus norvegicus) (UniProt Q9R1A7). Kind of test: Rat pregnane X receptor (rPXR) activation by small molecules, qHTS assay (AID 1346983). Further: nearly all actives have a fitted effect of over 20% in size. Conditions: rPXR luciferase reporter cells, One-Glo luminescence, 24 h; max activation: active compounds read high. Summed up: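 Cell-based rPXR activation assay: rPXR cells, 2,000 per well, rested 5hr at 37 C, then exposed to compounds in DMSO for 24 hr at 37 C. Luciferase activity read by One-Glo luminescence after 30 min at room temperature.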

Test [6] concerns the target Nuclear receptor subfamily 1 group I member 2 (Homo sapiens) (UniProt O75469). Kind of test: CYP3A4 induction through human pregnane X receptor (PXR) by small molecules, qHTS assay (AID 1346984). Further: nearly all actives have a fitted effect of over 40% in size. Further: potency means the concentration at half of the fitted maximal effect. Summed up: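 Luminescence readout: luciferase signal after One-Glo (30 min, room temperature), following 3 h at 37C with 3uM final Luciferin-IPA P450 substrate. Cells were DPX-2 (HepG2, PXR/CYP3A4-luc co-transfected) dosed for 24 h.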

The target is the same in test [7]. Kind of test: Human pregnane X receptor (PXR) activation by small molecules, qHTS assay (AID 1346985). Further: nearly all actives have a fitted effect of over 40% in size. Further: potency means the concentration at half of the fitted maximal effect. An outline of the steps:
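DPX-2 cells (HepG2 co-transfected with a PXR response element and a CYP3A4-promoter luciferase construct) were seeded at 2,000 per well, rested 5 hr at 37C, then exposed to DMSO-dissolved compounds for 24 hr. Activation was read as luciferase luminescence.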

The target in test [8] is Cytochrome P450 2D6 (Homo sapiens) (UniProt P10635). Kind of test: Cytochrome P450 Family 2 Subfamily D Member 6 (CYP2D6) small molecule antagonists: luciferase reporter qHTS assay (AID 1671196). Further: nearly all actives have a fitted effect of over 50% in size. Further: potency means the concentration at half of the fitted maximal effect. Summed up:
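Read-out is luminescence from luciferin formed by CYP2D6 turnover of a proluciferin substrate, recorded as relative luminescence units. Reactions ran 1 h at room temperature after NADPH regeneration solution was added.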
In general terms: A reporter such as luciferase makes a cellular process visible.

In test [9] the target is Cytochrome P450 2C9 (Homo sapiens) (UniProt P11712). As to the kind of experiment: Cytochrome P450 Family 2 Subfamily C Member 9 (CYP2C9) small molecule antagonists: luciferase reporter qHTS assay (AID 1671198). Further: nearly all actives have a fitted effect of over 50% in size. Further: potency means the concentration at half of the fitted maximal effect. An outline of the steps: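 P450-Glo proluciferin substrate with CYP2C9 enzyme; 10 min RT preincubation, then NADPH regeneration 1 h at 37C; luciferin detection reagent 20 min RT, luminescence in relative luminescence units.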

The target in test [10] is Cytochrome P450 1A2 (Homo sapiens) (UniProt P05177). Kind of test: Cytochrome P450 Family 1 Subfamily A Member 2 (CYP1A2) small molecule antagonists: luciferase reporter qHTS assay (AID 1671199). Further: nearly all actives have a fitted effect of over 50% in size. Further: potency means the concentration at half of the fitted maximal effect. Summed up:
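P450-Glo CYP1A2, 1536-well qHTS: enzyme/proluciferin substrate + cpd (DMSO), 10 min RT; NADPH regen, 1 h RT; detection reagent, 20 min; luminescence, RLU.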

The target in test [11] is Voltage-gated inwardly rectifying potassium channel KCNH2 (Homo sapiens) (UniProt Q12809). Kind of test: Human Ether-a-go-go-Related Gene (hERG) channel small molecule antagonists: fluorescence cell-based qHTS assay (AID 1671200). Further: nearly all actives have a fitted effect of over 50% in size. Further: potency means the concentration at half of the fitted maximal effect. Summed up: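 Read-out: thallium influx as a surrogate for potassium, tracked as fluorescence (480 nm ex/540 nm em) every second for 2 min after Stimulus Buffer addition in dye-loaded hERG-U2OS cells.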
A general note: The hERG channel carries a current that helps repolarise heart muscle cells.

A short description of test [12]: Caspase-3/7 induction in CHO-K1 cells by small molecules, qHTS assay (AID 1346980). Further: nearly all actives have a fitted effect of over 15% in size. Further: potency means the concentration at half of the fitted maximal effect. Summed up: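 Wild-type CHO-K1 cells exposed to compounds for 17hr at 37 C, 5% CO2. Caspase-3/7 activity then measured by Caspase-Glo 3/7 luminescence after 30min at room temperature.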
The target in test [13] is Cytochrome P450 2C19 (Homo sapiens) (UniProt P33261). Kind of test: Cytochrome P450 Family 2 Subfamily C Member 19 (CYP2C19) small molecule antagonists: luciferase reporter qHTS assay (AID 1671197). Further: nearly all actives have a fitted effect of over 65% in size. Further: potency means the concentration at half of the fitted maximal effect. An outline of the steps:
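First, compounds are pinned into enzyme-substrate mix and held 10 min at room temperature. Second, NADPH regeneration solution is added and plates incubate 1 h at 37C. Third, detection reagent is added and luminescence read after 20 min.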

Test [14] addresses Cytochrome P450 3A4 (Homo sapiens) (UniProt P08684). Kind of test: Cytochrome P450 Family 3 Subfamily A Member 4 (CYP3A4) small molecule antagonists: luciferase reporter qHTS assay (AID 1671201). Further: nearly all actives have a fitted effect of over 50% in size. Further: potency means the concentration at half of the fitted maximal effect. An outline of the steps: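 Luminescent readout (RLU) proportional to CYP3A4 activity, from luciferin generated off a proluciferin substrate. Enzyme–substrate mix plus compound 10 min at room temp, NADPH regeneration 1 h, detection reagent 20 min.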

Test [15] is described as follows: Caspase-3/7 induction in CHO-K1 cells by small molecules, qHTS cell viability counter screen (AID 1346979). Further: nearly all actives have a fitted effect of over 35% in size. Further: potency means the concentration at half of the fitted maximal effect. An outline of the steps:
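CHO-K1 wt, 1,500 cells/well; 5hr pre-incubation 37C/5% CO2; compound pin transfer (DMSO); 16hr exposure; CellTiter-Fluor added, 1hr, fluorescence read.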
On the % scale 0 is the no-effect control and ±100 the full control effect.

Cytochrome P450 2D6 (Homo sapiens), sequence (P10635 whole entry, looked up): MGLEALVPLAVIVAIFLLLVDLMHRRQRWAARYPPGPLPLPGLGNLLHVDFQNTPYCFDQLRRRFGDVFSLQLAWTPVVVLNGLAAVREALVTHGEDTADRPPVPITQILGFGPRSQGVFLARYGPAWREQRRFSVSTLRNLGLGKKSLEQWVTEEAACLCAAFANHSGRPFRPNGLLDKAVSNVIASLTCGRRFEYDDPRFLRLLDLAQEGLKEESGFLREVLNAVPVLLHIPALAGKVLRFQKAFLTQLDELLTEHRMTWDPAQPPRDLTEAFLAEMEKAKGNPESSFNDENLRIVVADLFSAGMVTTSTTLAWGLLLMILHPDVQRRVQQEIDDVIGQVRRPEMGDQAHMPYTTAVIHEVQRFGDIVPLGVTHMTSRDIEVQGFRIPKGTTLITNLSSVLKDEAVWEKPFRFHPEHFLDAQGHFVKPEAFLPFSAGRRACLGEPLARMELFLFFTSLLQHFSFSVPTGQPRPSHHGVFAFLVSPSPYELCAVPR
Cytochrome P450 3A4 (Homo sapiens), sequence (P08684 whole entry, looked up): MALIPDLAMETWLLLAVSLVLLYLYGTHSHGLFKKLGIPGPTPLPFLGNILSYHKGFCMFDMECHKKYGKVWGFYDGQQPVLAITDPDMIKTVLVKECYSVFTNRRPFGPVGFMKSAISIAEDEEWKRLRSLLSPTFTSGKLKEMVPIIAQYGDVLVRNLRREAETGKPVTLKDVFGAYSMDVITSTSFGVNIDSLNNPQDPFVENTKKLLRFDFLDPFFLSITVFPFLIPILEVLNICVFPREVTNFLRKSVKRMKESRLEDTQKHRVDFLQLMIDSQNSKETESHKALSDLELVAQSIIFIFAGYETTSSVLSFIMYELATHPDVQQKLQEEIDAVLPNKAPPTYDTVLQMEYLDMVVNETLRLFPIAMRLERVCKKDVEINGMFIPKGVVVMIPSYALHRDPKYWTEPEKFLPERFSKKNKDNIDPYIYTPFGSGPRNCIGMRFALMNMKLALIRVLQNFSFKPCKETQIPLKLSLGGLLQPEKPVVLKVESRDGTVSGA
Nuclear receptor subfamily 1 group I member 2 (Rattus norvegicus), sequence (Q9R1A7 whole entry, looked up): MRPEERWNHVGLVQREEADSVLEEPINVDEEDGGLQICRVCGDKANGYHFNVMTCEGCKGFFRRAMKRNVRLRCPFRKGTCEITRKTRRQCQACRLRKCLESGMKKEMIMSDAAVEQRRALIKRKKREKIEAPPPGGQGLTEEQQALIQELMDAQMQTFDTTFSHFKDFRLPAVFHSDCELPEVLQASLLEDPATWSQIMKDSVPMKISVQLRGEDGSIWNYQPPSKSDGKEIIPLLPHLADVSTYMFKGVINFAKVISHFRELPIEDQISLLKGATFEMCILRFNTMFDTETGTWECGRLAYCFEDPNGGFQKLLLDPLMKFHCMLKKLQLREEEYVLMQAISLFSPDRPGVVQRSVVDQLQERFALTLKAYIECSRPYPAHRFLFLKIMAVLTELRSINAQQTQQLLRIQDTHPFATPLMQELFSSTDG
Cytochrome P450 1A2 (Homo sapiens), sequence (P05177 whole entry, looked up): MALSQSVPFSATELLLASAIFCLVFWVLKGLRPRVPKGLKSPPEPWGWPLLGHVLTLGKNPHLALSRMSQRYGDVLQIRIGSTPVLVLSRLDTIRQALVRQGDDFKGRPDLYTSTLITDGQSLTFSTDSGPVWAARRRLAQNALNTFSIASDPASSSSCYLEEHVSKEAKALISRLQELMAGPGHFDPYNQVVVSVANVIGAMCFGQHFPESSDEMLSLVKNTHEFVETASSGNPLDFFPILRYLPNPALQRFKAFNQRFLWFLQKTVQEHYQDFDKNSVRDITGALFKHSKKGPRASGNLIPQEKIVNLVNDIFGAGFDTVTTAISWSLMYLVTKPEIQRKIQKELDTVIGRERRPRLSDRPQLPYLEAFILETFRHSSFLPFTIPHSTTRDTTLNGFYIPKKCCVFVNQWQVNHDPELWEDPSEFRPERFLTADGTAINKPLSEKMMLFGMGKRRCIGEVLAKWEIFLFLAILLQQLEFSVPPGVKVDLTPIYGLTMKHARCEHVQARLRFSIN
Voltage-gated inwardly rectifying potassium channel KCNH2 (Homo sapiens), sequence (Q12809 whole entry, looked up): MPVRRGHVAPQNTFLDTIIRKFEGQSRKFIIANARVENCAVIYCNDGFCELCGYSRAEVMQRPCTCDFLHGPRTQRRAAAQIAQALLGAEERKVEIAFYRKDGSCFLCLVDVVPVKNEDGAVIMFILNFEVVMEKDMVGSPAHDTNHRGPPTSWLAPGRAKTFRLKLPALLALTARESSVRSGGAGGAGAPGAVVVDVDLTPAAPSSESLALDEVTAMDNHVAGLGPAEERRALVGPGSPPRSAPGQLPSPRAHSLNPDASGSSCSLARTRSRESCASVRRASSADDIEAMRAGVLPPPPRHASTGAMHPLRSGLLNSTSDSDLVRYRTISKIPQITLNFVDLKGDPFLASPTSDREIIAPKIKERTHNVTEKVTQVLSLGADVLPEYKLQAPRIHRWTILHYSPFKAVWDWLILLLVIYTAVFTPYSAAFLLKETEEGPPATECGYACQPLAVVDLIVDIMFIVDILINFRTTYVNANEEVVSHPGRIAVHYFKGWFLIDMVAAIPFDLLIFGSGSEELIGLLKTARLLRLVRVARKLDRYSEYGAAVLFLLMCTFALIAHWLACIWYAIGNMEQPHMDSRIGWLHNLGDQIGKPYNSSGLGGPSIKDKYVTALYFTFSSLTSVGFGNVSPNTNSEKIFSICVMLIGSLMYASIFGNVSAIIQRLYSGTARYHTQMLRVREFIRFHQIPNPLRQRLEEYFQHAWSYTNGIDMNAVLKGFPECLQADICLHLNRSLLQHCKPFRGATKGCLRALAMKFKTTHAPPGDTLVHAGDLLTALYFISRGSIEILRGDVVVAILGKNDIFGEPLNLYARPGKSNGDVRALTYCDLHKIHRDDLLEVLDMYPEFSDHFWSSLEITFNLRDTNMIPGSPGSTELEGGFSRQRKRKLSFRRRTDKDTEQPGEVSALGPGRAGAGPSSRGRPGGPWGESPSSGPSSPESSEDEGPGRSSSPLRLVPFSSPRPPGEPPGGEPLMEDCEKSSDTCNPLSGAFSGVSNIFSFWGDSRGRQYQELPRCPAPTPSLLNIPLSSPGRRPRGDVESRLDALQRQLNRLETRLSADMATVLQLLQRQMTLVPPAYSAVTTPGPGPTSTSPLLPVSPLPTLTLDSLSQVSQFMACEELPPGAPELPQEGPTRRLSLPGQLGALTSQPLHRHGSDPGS
Nuclear receptor subfamily 1 group I member 2 (Homo sapiens), sequence (O75469 whole entry, looked up): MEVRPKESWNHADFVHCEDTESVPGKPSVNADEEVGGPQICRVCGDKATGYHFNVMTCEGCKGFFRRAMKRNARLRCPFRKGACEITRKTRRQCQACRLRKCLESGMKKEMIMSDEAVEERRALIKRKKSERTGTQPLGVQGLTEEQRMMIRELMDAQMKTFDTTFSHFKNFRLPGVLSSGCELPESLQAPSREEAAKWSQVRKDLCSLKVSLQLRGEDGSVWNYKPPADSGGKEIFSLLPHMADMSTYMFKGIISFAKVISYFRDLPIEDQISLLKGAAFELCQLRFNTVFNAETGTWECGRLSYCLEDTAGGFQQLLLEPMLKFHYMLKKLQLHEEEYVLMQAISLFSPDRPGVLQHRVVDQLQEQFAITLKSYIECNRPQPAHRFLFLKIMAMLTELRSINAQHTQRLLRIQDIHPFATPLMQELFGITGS
Cytochrome P450 2C9 (Homo sapiens), sequence (P11712 whole entry, looked up): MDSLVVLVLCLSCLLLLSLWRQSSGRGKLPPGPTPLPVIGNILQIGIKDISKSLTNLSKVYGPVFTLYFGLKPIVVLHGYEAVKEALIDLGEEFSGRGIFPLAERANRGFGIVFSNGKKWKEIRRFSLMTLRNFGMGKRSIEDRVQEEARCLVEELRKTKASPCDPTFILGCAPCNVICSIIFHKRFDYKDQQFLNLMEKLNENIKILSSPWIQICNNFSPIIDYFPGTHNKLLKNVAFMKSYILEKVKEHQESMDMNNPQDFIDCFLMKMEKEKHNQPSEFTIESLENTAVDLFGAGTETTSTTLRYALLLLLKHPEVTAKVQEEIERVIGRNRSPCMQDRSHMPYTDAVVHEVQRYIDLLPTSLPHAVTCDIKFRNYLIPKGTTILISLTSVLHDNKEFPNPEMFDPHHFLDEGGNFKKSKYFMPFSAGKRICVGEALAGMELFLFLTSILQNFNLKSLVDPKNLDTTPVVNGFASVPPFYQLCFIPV
Cytochrome P450 2C19 (Homo sapiens), sequence (P33261 whole entry, looked up): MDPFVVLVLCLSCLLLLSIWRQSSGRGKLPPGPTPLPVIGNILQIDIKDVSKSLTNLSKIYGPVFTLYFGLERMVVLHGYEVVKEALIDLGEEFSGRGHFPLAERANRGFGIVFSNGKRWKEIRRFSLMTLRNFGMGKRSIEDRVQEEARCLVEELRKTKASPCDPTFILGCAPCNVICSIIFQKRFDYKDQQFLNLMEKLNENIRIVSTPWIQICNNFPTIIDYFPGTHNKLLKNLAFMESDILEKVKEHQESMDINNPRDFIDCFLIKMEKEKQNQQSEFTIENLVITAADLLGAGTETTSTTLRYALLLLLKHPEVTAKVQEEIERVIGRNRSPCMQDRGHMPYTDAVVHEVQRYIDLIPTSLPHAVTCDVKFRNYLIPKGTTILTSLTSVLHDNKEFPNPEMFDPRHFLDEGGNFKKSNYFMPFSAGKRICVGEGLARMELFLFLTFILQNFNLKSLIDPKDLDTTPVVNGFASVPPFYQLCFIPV

Turning to `CCCCNc1ccc(C(=O)OCCOCCOCCOCCOCCOCCOCCOCCOCCOC)cc1`, the Potency entry in [1], in test [2], in test [3], in [4], in test [6] and in [7] was “inactive” each time. The Potency entry in [8], in test [10] and in test [11] was “inactive” each time. Further, the max activation in test [5] is -3.41%. Also, in [9], the Potency is 12.3 µM (active).
With `COc1ccc(C(=O)c2ccc(OC)cc2O)c(O)c1`, the Potency entry in test [1], in test [2], in [12] and in test [11] was “inactive” each time. Besides, the Potency is 27.5 µM (active) in test [4]; 0.802 µM (active) in test [13]; 11.3 µM (active) in test [9]; 0.402 µM (active) in test [10]; 25.4 µM (active) in test [14].
`COc1ccc(S(=O)(=O)N2C(=O)[C@@](c3ccccc3OC)(N3C[C@H](O)C[C@H]3C(=O)N(C)C)c3cc(Cl)ccc32)c(OC)c1`: the Potency was 54.5 µM (active) in test [1]; 30.6 µM (active) in test [15]; 61.1 µM (active) in test [12]; 30.6 µM (active) in [3]; 61.1 µM (active) in [4]; 31.7 µM (active) in test [13]. Also, the Potency is 39.9 µM (active) in test [9] and 0.0894 µM (active) in [14].
`COc1cccc(N(C)C(=S)Oc2ccc3c(c2)CCCC3)n1`: the Potency result in test [1], in test [2], in test [12], in test [3], in [8] and in test [11] was “inactive” throughout. Further, the Potency in test [7] was 1.26 µM (active); in test [13], 2.75 µM (active); in test [10] it was 24.5 µM (active).
`CNCCCCOc1ccccc1Cc1ccccc1`: the Potency was 26.6 µM (active) in [1], 2.45 µM (active) in test [8] and 3.38 µM (active) in test [11]. Moreover, the Potency entry in test [12], in [3], in [4], in [7] and in [9] was “inactive” throughout.
Take `O=C(O)C1(C(=O)Nc2ccc(Cl)cc2Cl)CC1`: the Potency entry in test [1], in test [2], in [12] and in test [14] was “inactive” in each case. Further, the Potency in test [4] was 24.3 µM (active); in test [9] it was 15.9 µM (active); in test [10], 39.9 µM (active).
`CC1OC(=O)C(C)OC1=O` (stereo not drawn): the Potency result in [1], in test [2], in test [12], in [3], in [8] and in test [13] was “inactive” throughout. The Potency result in [9], in [10], in [11] and in test [14] was “inactive” each time.
With `COc1cc2nc(N3CCN(C(=O)C4COc5ccccc5O4)CC3)nc(N)c2cc1OC` (stereo not drawn), the Potency in test [1] is 26.6 µM (active). For the same compound, the Potency result in test [2], in [12], in test [8], in [13] and in test [10] was “inactive” throughout. The max activation in test [5] is -0.947%.
With `OC(C#CCN1CCCC1)(c1ccccc1)c1ccccc1`, the Potency entry in test [2], in test [15], in test [12], in [3] and in test [10] was “inactive” in each case. The Potency was 23.7 µM (active) in test [4]; 15.8 µM (active) in [6]; 11 µM (active) in [8]; 2.45 µM (active) in [13]; 15.5 µM (active) in [9]. Besides, the max activation in test [5] was 1.06%.
As to `CN1CCN(C(c2ccccc2)c2ccccc2)CC1`, the Potency result in test [2], in test [15], in test [12], in [3], in [4] and in test [6] was “inactive” in each case. Moreover, the Potency entry in test [7], in test [9], in [10], in test [11] and in test [14] was “inactive” in each case. The max activation in test [5] was -2.77%. In addition, the Potency in test [8] was 4.9 µM (active).
